In article PMC7862700, “An all-to-all approach to the identification of sequence-specific readers for epigenetic DNA modifications on cytosine”:

Assays:
Experiment in all cases: DAPPL (digital affinity profiling via proximity ligation, sequencing); 10 mM Tris-HCl pH 7.5, 50 mM NaCl, 1 mM DTT, 4% glycerol, room temperature, 30 min; GST-TFs on glutathione beads, 16-mer random dsDNA library, 0.1% formaldehyde crosslink after washing; high values mean tight binding
Conditions in all cases: protein: recombinant; tags: N-terminal GST; dsDNA, one strand shown
ERF = biological target: T1, ERF (Homo sapiens, UniProt P50548 1-548)
T1 sequence: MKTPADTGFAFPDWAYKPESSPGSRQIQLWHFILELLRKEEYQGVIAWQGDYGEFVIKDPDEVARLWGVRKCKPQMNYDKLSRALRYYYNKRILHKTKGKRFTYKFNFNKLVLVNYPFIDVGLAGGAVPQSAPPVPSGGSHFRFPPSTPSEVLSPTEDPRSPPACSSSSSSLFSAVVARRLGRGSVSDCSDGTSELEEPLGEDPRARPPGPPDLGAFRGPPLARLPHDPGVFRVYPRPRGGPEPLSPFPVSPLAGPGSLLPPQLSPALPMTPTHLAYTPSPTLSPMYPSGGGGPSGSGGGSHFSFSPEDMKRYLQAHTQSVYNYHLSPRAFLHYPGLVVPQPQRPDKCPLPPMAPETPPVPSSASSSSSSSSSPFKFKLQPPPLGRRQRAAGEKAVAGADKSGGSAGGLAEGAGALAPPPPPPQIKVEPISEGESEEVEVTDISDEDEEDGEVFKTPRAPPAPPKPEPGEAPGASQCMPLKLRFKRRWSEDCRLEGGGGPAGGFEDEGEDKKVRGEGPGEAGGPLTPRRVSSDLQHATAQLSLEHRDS
Procedure, shortened: (§1)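 Binding signal is defined as a hexamer's read frequency for one factor over its frequency for the tag-only sample. To obtain reads, GST-fused human transcription factors were expressed in yeast, captured on glutathione beads, barcoded with DNA and pooled with that sample. Pools met 200 nmole of a 16-mer random double-stranded DNA library in Tris/NaCl/DTT/glycerol buffer for 30 min at room temperature before washing, 0.1% formaldehyde crosslinking, proximity ligation (BsaI/T4 ligase, 1 h, 37 °C), PCR and Illumina NextSeq500 sequencing.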

ETV3L = biological target: T2, ETV3L (Homo sapiens, UniProt Q6ZN32 1-361)
T2 sequence: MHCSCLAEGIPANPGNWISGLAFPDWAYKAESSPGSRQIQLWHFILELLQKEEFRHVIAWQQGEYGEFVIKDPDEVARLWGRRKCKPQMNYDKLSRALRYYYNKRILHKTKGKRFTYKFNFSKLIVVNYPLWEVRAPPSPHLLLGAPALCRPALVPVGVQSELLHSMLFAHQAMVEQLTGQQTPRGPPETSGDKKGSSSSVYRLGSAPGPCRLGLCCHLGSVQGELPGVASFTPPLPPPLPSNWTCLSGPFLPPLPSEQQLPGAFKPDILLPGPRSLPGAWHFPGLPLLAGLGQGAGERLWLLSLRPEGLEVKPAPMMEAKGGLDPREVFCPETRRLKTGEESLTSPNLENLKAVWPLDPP
Procedure, shortened: as §1

ETS2 = biological target: T3, ETS2 (Homo sapiens, UniProt P15036 1-469)
T3 sequence: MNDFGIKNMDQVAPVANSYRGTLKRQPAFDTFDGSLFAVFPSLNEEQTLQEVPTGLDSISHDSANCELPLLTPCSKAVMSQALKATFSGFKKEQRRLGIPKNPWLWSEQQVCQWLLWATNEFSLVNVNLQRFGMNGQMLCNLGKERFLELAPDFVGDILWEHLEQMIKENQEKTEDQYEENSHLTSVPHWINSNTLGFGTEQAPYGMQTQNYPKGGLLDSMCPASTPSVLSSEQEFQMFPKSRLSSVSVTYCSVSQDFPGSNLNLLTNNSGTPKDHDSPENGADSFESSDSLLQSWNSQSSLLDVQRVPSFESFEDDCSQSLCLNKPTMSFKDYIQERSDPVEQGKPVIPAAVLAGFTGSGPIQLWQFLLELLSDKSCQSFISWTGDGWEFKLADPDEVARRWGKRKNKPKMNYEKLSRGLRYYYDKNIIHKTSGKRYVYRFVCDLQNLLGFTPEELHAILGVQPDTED
Procedure, shortened: as §1

SPDEF = biological target: T4, SPDEF (Homo sapiens, UniProt O95238 1-335)
T4 sequence: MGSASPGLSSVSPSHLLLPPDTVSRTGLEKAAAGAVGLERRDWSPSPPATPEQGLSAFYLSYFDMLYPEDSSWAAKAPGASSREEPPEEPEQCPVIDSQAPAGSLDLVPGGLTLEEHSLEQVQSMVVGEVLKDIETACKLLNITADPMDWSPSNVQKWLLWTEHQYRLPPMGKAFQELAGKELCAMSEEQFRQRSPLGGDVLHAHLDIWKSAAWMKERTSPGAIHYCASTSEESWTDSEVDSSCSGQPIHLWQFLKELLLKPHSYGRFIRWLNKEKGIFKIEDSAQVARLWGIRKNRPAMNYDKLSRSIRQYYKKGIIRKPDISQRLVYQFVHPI
Procedure, shortened: as §1

ETV7 = biological target: T5, ETV7 (Homo sapiens, UniProt Q9Y603 1-341)
T5 sequence: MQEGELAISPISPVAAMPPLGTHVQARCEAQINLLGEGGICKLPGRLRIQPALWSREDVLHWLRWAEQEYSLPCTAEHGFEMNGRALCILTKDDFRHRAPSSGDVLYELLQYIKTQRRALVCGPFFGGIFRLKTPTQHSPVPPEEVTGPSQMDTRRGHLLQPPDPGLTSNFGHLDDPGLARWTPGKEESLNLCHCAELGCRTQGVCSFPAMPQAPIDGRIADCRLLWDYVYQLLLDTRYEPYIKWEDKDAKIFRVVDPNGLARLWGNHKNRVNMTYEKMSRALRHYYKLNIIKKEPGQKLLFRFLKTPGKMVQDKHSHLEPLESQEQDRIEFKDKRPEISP
Procedure, shortened: as §1

ELF5 = biological target: T6, ELF5 (Homo sapiens, UniProt Q9UKW6-2 1-255)
T6 sequence: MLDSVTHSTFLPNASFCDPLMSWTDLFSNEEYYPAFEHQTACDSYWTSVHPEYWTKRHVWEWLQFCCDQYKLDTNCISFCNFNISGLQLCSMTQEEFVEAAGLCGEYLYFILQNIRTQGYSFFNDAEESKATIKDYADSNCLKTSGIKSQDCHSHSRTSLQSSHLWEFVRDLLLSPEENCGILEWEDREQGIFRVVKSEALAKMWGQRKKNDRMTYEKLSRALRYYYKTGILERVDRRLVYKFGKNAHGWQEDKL
Procedure, shortened: as §1

ETV3 = biological target: T7, ETV3 (Homo sapiens, UniProt P41162-2 1-143)
T7 sequence: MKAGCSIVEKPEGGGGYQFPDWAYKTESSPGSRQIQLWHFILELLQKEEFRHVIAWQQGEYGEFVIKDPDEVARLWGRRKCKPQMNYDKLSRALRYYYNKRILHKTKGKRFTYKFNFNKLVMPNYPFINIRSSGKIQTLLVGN
Procedure, shortened: as §1

ETV6 = ETV6 (Homo sapiens, UniProt P41212 1-452)
Procedure, shortened: as §1

ETV6, sequence (P41212 whole entry): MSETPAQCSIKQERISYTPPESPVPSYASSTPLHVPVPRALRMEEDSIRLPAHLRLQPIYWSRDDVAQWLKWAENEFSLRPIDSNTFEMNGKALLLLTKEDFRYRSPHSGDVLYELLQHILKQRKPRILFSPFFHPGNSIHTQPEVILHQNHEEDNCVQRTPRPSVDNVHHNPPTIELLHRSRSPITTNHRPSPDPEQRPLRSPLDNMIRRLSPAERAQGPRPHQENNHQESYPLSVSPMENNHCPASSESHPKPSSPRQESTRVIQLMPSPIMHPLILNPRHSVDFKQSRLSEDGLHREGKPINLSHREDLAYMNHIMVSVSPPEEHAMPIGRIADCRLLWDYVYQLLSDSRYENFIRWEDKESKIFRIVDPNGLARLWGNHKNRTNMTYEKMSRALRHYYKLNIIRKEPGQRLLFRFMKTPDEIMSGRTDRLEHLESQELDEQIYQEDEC

With ACACTC the binding signal (ERF) was 1.06 fold enrichment (6-mer frequency, TF over GST control), the binding signal (ETV3L) was 1.08 fold enrichment (6-mer frequency, TF over GST control) and the binding signal (ETS2) was 1.14 fold enrichment (6-mer frequency, TF over GST control). For the same sequence, the binding signal (SPDEF) was 1.02 fold enrichment (6-mer frequency, TF over GST control), the binding signal (ETV7) was 1.07 fold enrichment (6-mer frequency, TF over GST control) and the binding signal (ELF5) was 1.05 fold enrichment (6-mer frequency, TF over GST control). The binding signal (ETV3) was 1.16 fold enrichment (6-mer frequency, TF over GST control) and the binding signal (ETV6) was 1.11 fold enrichment (6-mer frequency, TF over GST control).
In the case of TGGTTA, the binding signal (ERF) was 1.05 fold enrichment (6-mer frequency, TF over GST control), the binding signal (ETV3L) was 1.12 fold enrichment (6-mer frequency, TF over GST control) and the binding signal (ETS2) was 1.07 fold enrichment (6-mer frequency, TF over GST control). The binding signal (SPDEF) was 1.07 fold enrichment (6-mer frequency, TF over GST control), the binding signal (ETV7) was 1.16 fold enrichment (6-mer frequency, TF over GST control) and the binding signal (ELF5) was 1.05 fold enrichment (6-mer frequency, TF over GST control). The binding signal (ETV3) was 1.05 fold enrichment (6-mer frequency, TF over GST control) and the binding signal (ETV6) was 1.1 fold enrichment (6-mer frequency, TF over GST control).
AAAAAC was tested, and the binding signal (ERF) was 1.22 fold enrichment (6-mer frequency, TF over GST control), the binding signal (ETV3L) was 1.25 fold enrichment (6-mer frequency, TF over GST control) and the binding signal (ETS2) was 1.29 fold enrichment (6-mer frequency, TF over GST control). For the same sequence, the binding signal (SPDEF) was 1.23 fold enrichment (6-mer frequency, TF over GST control), the binding signal (ETV7) was 1.29 fold enrichment (6-mer frequency, TF over GST control) and the binding signal (ELF5) was 1.3 fold enrichment (6-mer frequency, TF over GST control). For the same sequence, the binding signal (ETV3) was 1.2 fold enrichment (6-mer frequency, TF over GST control) and the binding signal (ETV6) was 1.26 fold enrichment (6-mer frequency, TF over GST control).
In the case of GTTTCA, the binding signal (ERF) was 1.35 fold enrichment (6-mer frequency, TF over GST control), the binding signal (ETV3L) was 1.35 fold enrichment (6-mer frequency, TF over GST control) and the binding signal (ETS2) was 1.34 fold enrichment (6-mer frequency, TF over GST control). The binding signal (SPDEF) was 1.22 fold enrichment (6-mer frequency, TF over GST control), the binding signal (ETV7) was 1.21 fold enrichment (6-mer frequency, TF over GST control) and the binding signal (ELF5) was 1.35 fold enrichment (6-mer frequency, TF over GST control). For the same sequence, the binding signal (ETV3) was 1.3 fold enrichment (6-mer frequency, TF over GST control) and the binding signal (ETV6) was 1.21 fold enrichment (6-mer frequency, TF over GST control).
For GTTTAT, the binding signal (ERF) was 1.17 fold enrichment (6-mer frequency, TF over GST control), the binding signal (ETV3L) was 1.26 fold enrichment (6-mer frequency, TF over GST control) and the binding signal (ETS2) was 1.1 fold enrichment (6-mer frequency, TF over GST control). The binding signal (SPDEF) was 1.11 fold enrichment (6-mer frequency, TF over GST control), the binding signal (ETV7) was 1.19 fold enrichment (6-mer frequency, TF over GST control) and the binding signal (ELF5) was 1.14 fold enrichment (6-mer frequency, TF over GST control). The binding signal (ETV3) was 1.1 fold enrichment (6-mer frequency, TF over GST control) and the binding signal (ETV6) was 1.18 fold enrichment (6-mer frequency, TF over GST control).
For CGCGTC, the binding signal (ERF) was 1.37 fold enrichment (6-mer frequency, TF over GST control), the binding signal (ETV3L) was 1.26 fold enrichment (6-mer frequency, TF over GST control) and the binding signal (ETS2) was 1.24 fold enrichment (6-mer frequency, TF over GST control). For the same sequence, the binding signal (SPDEF) was 1.31 fold enrichment (6-mer frequency, TF over GST control), the binding signal (ETV7) was 1.25 fold enrichment (6-mer frequency, TF over GST control) and the binding signal (ELF5) was 1.34 fold enrichment (6-mer frequency, TF over GST control). The binding signal (ETV3) was 1.23 fold enrichment (6-mer frequency, TF over GST control) and the binding signal (ETV6) was 1.29 fold enrichment (6-mer frequency, TF over GST control).
GTACCT was tested, and the binding signal (ERF) was 1.19 fold enrichment (6-mer frequency, TF over GST control), the binding signal (ETV3L) was 1.19 fold enrichment (6-mer frequency, TF over GST control) and the binding signal (ETS2) was 1.21 fold enrichment (6-mer frequency, TF over GST control). For the same sequence, the binding signal (SPDEF) was 1.27 fold enrichment (6-mer frequency, TF over GST control), the binding signal (ETV7) was 1.2 fold enrichment (6-mer frequency, TF over GST control) and the binding signal (ELF5) was 1.31 fold enrichment (6-mer frequency, TF over GST control). For the same sequence, the binding signal (ETV3) was 1.14 fold enrichment (6-mer frequency, TF over GST control) and the binding signal (ETV6) was 1.19 fold enrichment (6-mer frequency, TF over GST control).
In the case of TGATTT, the binding signal (ERF) was 1.17 fold enrichment (6-mer frequency, TF over GST control), the binding signal (ETV3L) was 1.29 fold enrichment (6-mer frequency, TF over GST control) and the binding signal (ETS2) was 1.28 fold enrichment (6-mer frequency, TF over GST control). For the same sequence, the binding signal (SPDEF) was 1.21 fold enrichment (6-mer frequency, TF over GST control), the binding signal (ETV7) was 1.24 fold enrichment (6-mer frequency, TF over GST control) and the binding signal (ELF5) was 1.23 fold enrichment (6-mer frequency, TF over GST control). The binding signal (ETV3) was 1.24 fold enrichment (6-mer frequency, TF over GST control) and the binding signal (ETV6) was 1.23 fold enrichment (6-mer frequency, TF over GST control).
ACACCC was tested, and the binding signal (ERF) was 1.17 fold enrichment (6-mer frequency, TF over GST control), the binding signal (ETV3L) was 1.18 fold enrichment (6-mer frequency, TF over GST control) and the binding signal (ETS2) was 1.09 fold enrichment (6-mer frequency, TF over GST control). For the same sequence, the binding signal (SPDEF) was 1.21 fold enrichment (6-mer frequency, TF over GST control), the binding signal (ETV7) was 1.09 fold enrichment (6-mer frequency, TF over GST control) and the binding signal (ELF5) was 1.12 fold enrichment (6-mer frequency, TF over GST control). For the same sequence, the binding signal (ETV3) was 1.14 fold enrichment (6-mer frequency, TF over GST control) and the binding signal (ETV6) was 1.01 fold enrichment (6-mer frequency, TF over GST control).
